Test results published in the supplement of paper PMC3334620.
The full ranking holds about 33,000 sequences; the median of “E-score (-0.5 to 0.5)” is about -0.013, and the highest 2% start at about 0.3. The sample as a whole holds a higher share of the highest values than the screen did.

Target: T1, Msn1 (UniProt P22148)
T1 sequence: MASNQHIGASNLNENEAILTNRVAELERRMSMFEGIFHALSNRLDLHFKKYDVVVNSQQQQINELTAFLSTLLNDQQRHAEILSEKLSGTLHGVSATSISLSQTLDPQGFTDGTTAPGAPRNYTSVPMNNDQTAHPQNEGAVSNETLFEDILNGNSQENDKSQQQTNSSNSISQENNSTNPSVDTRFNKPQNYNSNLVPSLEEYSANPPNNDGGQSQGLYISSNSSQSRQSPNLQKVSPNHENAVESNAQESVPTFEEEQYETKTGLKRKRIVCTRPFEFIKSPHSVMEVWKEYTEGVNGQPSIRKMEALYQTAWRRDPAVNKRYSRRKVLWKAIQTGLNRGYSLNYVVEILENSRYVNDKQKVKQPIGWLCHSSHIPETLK
Assay: PBM E-score (8-mer binding enrichment) (E-score (-0.5 to 0.5)); higher = stronger / more preferred TF binding
Conditions: protein concentration: 200 nM; construct: GST-full length
In short: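 The E-score, a modified Wilcoxon-Mann-Whitney statistic, was computed by the Universal PBM Analysis Suite for every ungapped eight-base word pooled with its reverse complement. Scans behind it were normalised with masliner after bound GST-tagged yeast transcription factors were detected with fluorescent anti-GST. The proteins, at about 100-200 nM, had been applied to universal all-10-mer Agilent arrays made double-stranded by primer extension.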

First: GCTGAACA
Second: CTGGCGTA
The “PBM E-score” value of the first is higher: 0.00499 for the first, -0.252 for the second.

Compared with AGGCGGTG, TCCATCCA is higher in “PBM E-score” value: -0.217 for the first, -0.00245 for the second.

Going from CAACCAGC to CTTTTGTA, the “PBM E-score” value rises from -0.114 to 0.3.

Going from CTTTTGAC to CCTTTGTA, the “PBM E-score” value rises from 0.0513 to 0.163.

Compared with CTTTTGTC, ACTTTGTG is lower in “PBM E-score” value: 0.455 for the first, 0.0353 for the second.

First: CCTTTGCC
Second: ACTTTGTA
The “PBM E-score” value of the first is lower: -0.104 for the first, 0.129 for the second.

Compared with CCTTTGTC, ACTTTGTC is higher in “PBM E-score” value: 0.367 for the first, 0.41 for the second.

First: GAATTGCC
Second: AACCTACA
The “PBM E-score” value of the first is higher: 0.0969 for the first, 0.0149 for the second.

Going from GGATCATA to ATAGCATG, the “PBM E-score” value falls from -0.0918 to -0.207.

Compared with GGACACGA, AGACACAG is lower in “PBM E-score” value: 0.396 for the first, 0.131 for the second.

Going from CGACACAA to CGACACGA, the “PBM E-score” value rises from 0.00596 to 0.274.

Compared with GGACACCC, GGACACAA is higher in “PBM E-score” value: -0.0113 for the first, 0.462 for the second.

Compared with AGACACAC, AGACACAA is higher in “PBM E-score” value: 0.133 for the first, 0.332 for the second.

First: CGACACAC
Second: AGACACGA
The “PBM E-score” value of the first is lower: 0.0525 for the first, 0.158 for the second.

First: GGACACAC
Second: TGACACAA
The “PBM E-score” value of the first is higher: 0.382 for the first, 0.183 for the second.

First: CGATATCG
Second: TCCTGAGA
The “PBM E-score” value of the first is lower: 0.0659 for the first, 0.0942 for the second.

First: CTTTATGA
Second: AGCTCTTA
The “PBM E-score” value of the first is higher: 0.0103 for the first, -0.0201 for the second.

Going from CGGGCAAG to CAACGTTG, the “PBM E-score” value rises from 0.0918 to 0.128.

Compared with AGGCAACA, GCCAGTCA is higher in “PBM E-score” value: -0.161 for the first, -0.117 for the second.

Compared with CTCTGTAC, ATCTGTCA is higher in “PBM E-score” value: 0.0138 for the first, 0.159 for the second.

First: ATCTGTCG
Second: ATCTGTCC
The “PBM E-score” value of the first is lower: 0.0829 for the first, 0.387 for the second.

Going from CTCTGTCC to CTCTGTCA, the “PBM E-score” value falls from 0.34 to -0.0435.

Going from AAAACCTG to AAGCTCCA, the “PBM E-score” value falls from 0.0428 to -0.219.

Compared with GAAGGGCC, ATCTGTTA is higher in “PBM E-score” value: -0.143 for the first, 0.183 for the second.

First: ATCGCAAA
Second: ATTTGTCA
The “PBM E-score” value of the first is lower: 0.0406 for the first, 0.46 for the second.

Compared with AGTTGTCG, CTTTGTCA is higher in “PBM E-score” value: 0.168 for the first, 0.311 for the second.

Going from CTTTGTCC to GTTTGTCA, the “PBM E-score” value falls from 0.485 to 0.299.

Compared with ATTTGTTG, CTTTGTGA is lower in “PBM E-score” value: 0.177 for the first, 0.126 for the second.

First: CTTTGTGC
Second: CTTTGTTA
The “PBM E-score” value of the first is lower: 0.058 for the first, 0.215 for the second.

Going from ATTTGTTA to ATTTGTCG, the “PBM E-score” value rises from 0.087 to 0.451.

First: CTTTGTTC
Second: GCGCTAGA
The “PBM E-score” value of the first is higher: 0.0603 for the first, -0.116 for the second.

Compared with TATTGGCA, GGCTGGAC is lower in “PBM E-score” value: 0.0554 for the first, -0.135 for the second.

First: TATGGTGA
Second: CCGCTCAC
The “PBM E-score” value of the first is higher: -0.0581 for the first, -0.22 for the second.

Compared with ATCACGAC, GACAAGGA is higher in “PBM E-score” value: 0.117 for the first, 0.311 for the second.

Going from TACAAAGA to CACAAGGA, the “PBM E-score” value falls from 0.208 to 0.0619.

First: GACAAAGC
Second: AACAAAGC
The “PBM E-score” value of the first is higher: 0.393 for the first, -0.00117 for the second.

Going from AACAAAGA to GACAAAGA, the “PBM E-score” value rises from 0.139 to 0.404.

Compared with TACAAGGA, CACAAAGC is lower in “PBM E-score” value: 0.197 for the first, 0.161 for the second.

First: CCATGAAG
Second: ACGTCGCT
The “PBM E-score” value of the first is higher: 0.0685 for the first, -0.211 for the second.

Going from CAAGTGAA to GCATGCCC, the “PBM E-score” value falls from 0.223 to 0.101.

Compared with CTCTTGCC, CGACAGAA is higher in “PBM E-score” value: -0.0644 for the first, 0.167 for the second.

Going from AGACAGAC to GGACAGAA, the “PBM E-score” value rises from 0.279 to 0.332.

Going from GGACAGAC to CGACAGAC, the “PBM E-score” value falls from 0.375 to -0.0767.

Going from AGACAGAA to GATTGCAC, the “PBM E-score” value rises from 0.00949 to 0.0495.

First: CGAAAGCG
Second: AAGCCAGA
The “PBM E-score” value of the first is higher: 0.0854 for the first, 0.00654 for the second.

Compared with ACGTTCAG, TGTCCGAA is higher in “PBM E-score” value: -0.0415 for the first, 0.452 for the second.

Going from AGTCCACG to GGTCCGAA, the “PBM E-score” value rises from -0.059 to 0.128.

Compared with GGTCCTAA, AGTCCTAA is higher in “PBM E-score” value: 0.18 for the first, 0.297 for the second.

Compared with CGTCCGAA, TGTCCAAA is higher in “PBM E-score” value: 0.222 for the first, 0.473 for the second.

First: CGTCCACA
Second: GGTCCAAA
The “PBM E-score” value of the first is higher: 0.188 for the first, -0.0431 for the second.

Compared with AGTCCAAA, TGTCCACA is higher in “PBM E-score” value: 0.214 for the first, 0.455 for the second.

Compared with TGTCCTAA, CCGGGATA is lower in “PBM E-score” value: 0.487 for the first, 0.101 for the second.

First: ACTGGTTC
Second: CCAGCTAG
The “PBM E-score” value of the first is higher: -0.0366 for the first, -0.16 for the second.

First: CGCCTGAC
Second: CCTAACGC
The “PBM E-score” value of the first is higher: -0.0177 for the first, -0.129 for the second.

Compared with AGTGAGGA, AACATAGC is higher in “PBM E-score” value: -0.0425 for the first, 0.13 for the second.
